Data as given in PubChem BioAssay.
For some assays here: Entries with a potency or affinity are not part of this list. Activity calls are given as the source filed them. No rule for the calls is given here.

Target: Plasmodium falciparum protein kinase 6 (PK6, PF3D7_1337100) (UniProt Q8IDW1)
Assay: PfPK6 kinase inhibitors, biochemical, TCAMS library (AID 1159586)
Conditions: recombinant PfPK6, Kinase-Glo ATP depletion luminescence

Plasmodium falciparum protein kinase 6 (PK6, PF3D7_1337100), sequence (Q8IDW1 1-305): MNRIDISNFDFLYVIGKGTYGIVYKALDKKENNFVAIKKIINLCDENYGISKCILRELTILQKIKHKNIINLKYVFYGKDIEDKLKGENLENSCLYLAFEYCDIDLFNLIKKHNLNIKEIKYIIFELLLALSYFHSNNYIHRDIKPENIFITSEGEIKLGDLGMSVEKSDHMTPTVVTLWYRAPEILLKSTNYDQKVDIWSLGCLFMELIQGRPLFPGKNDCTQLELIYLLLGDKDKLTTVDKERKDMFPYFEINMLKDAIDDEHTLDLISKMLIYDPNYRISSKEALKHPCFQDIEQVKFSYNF

outcome, inactive:
O=C(/C=C/c1ccc(Cl)c(Cl)c1)N1CCC(CCCN2CCC(c3c[nH]c4ccccc34)CC2)CC1
CCCc1cc(OC)c(C[C@@H]2c3cc(O)c(Cl)cc3CCN2C)cc1OC
O=C(NCCCCN1CCC(c2cccc3ccccc23)CC1)c1ccc(NC(=O)c2ccc(Cl)cc2)cc1
Cc1c(C(=O)N(C)C)sc2c1c(=O)n(Cc1ccccc1)c(=O)n2CC(=O)Nc1ccccc1F
O=C(NCc1ccc(Cl)cc1)c1ccc(CN2CCCN(CC3CCCCC3)CC2)cc1
O=C(Nc1cccc(-c2nc3ccccc3s2)c1)c1ccccc1[N+](=O)[O-]
CCCOC(=O)C1=C(C)NC2=C(C(=O)CC(c3ccc(OC)c(OC)c3)C2)C1c1cccc(O)c1 (stereo not given)
O=C(/C=C/c1ccc(Cl)c(Cl)c1)N1CCC(CN2CCC(c3c[nH]c4ccncc34)CC2)CC1
Cc1ccc(O)cc1Nc1ccnc2ccc(-c3cccc(CNCCN(C)C)c3)cc12
CCOc1cc(C2C(C(=O)OC(C)C)=C(C)NC3=C2C(=O)CC(c2ccc(Cl)cc2)C3)ccc1OC(C)=O (stereo not given)
CN1CCC(C(=O)N(Cc2ccc(-c3ccc(CNCCc4ccc(S(C)(=O)=O)cc4)cn3)cc2)C2CCN(Cc3ccccc3)CC2)CC1
COc1cc2nc(N3CCC(CNC(=O)c4ccc(-c5ccc(C(=O)N(C)C)cc5OCCN(C)C)cc4)CC3)nc(N)c2cc1OC
COc1ccc(CNc2ccnc3cc(OC)ccc23)cc1
Cc1cc(O)c(CN2CCN(Cc3cccs3)CC2)cc1C(C)C
CN(C)CCCNCc1cn(S(=O)(=O)c2ccccc2Cl)c2ccccc12
Cc1cc(N)c2cc(NC(=O)c3ccc4ccccc4c3)ccc2n1
COc1cccc(NC(=O)NC2CCN(c3ccnc(Nc4ccc(F)cc4)n3)C2)c1 (stereo not given)
COc1ccc(CNc2ncnc3c2[nH]c2ccc(F)cc23)cc1
FC(F)(F)c1cnc(Sc2nnc(-c3ccncc3)o2)c(Cl)c1
COc1cccc(-c2csc(C(=O)NCC3CCN(Cc4ccc(C(C)(C)C)cc4)C3)c2)c1 (stereo not given)
COc1cc(OC)nc(C(Sc2ccc(NC(=O)c3cccs3)cc2)c2ccccc2)n1 (stereo not given)
COCCn1ccc2c3c(N)nc(N)nc3ccc21
CCCNC(=O)C1Cc2cc(OC)c(OC)cc2C2(N1)C(=O)N(Cc1cccc(OC)c1)c1ccccc12 (stereo not given)
O=C(c1ccc(F)c(F)c1)N1CCOC(CCN2CCC(c3ccccc3)CC2)(c2ccc(Cl)c(Cl)c2)C1 (stereo not given)
COc1ccc(-c2nc(NC(=O)CS(=O)(=O)c3ccc(C)cc3)sc2C)cc1
COc1ccc(-c2ccccc2OCCCNc2nc(NCCc3ccc(O)cc3)nc(N3CCNCC3)n2)cc1
CC(O)C1CCCCN1C(=O)c1ccc(-c2cccc(-c3nc4ccc(F)cc4[nH]3)c2)cc1 (stereo not given)
CCN(CC)CCCC(C)Nc1c(-c2ccc(Br)cc2)cnc2ccccc12 (stereo not given)
NCc1cccc(-c2cccc(CNC3CCN(Cc4ccccc4)CC3)c2)c1
NS(=O)(=O)c1ccc(CNc2ccc3ncc(-c4ccc(Cl)cc4)n3n2)cc1
CCN(CC)CCCN(CCCN(CC)CC)c1cc(C)nc(Nc2ccc(Cl)cc2)n1
COc1cc2nc(N3CCC(CNCc4ccc(-c5ccc(C(F)(F)F)cc5)cc4)CC3)nc(N)c2cc1OC
CCCCCn1c(Sc2ccc(C#N)c([N+](=O)[O-])c2)nnc1-c1cc(OC)cc(OC)c1
Cc1cccc2[nH]c(-c3cccc(-c4ccc(NC(=O)C(C)(C)c5ccccn5)cc4)c3)nc12
O=C(Cc1ccsc1)NCC(c1ccccc1Cl)c1c[nH]c2ccccc12 (stereo not given)
O=C(c1cc(C(=O)Nc2ccccc2)c(=O)n(-c2ccccc2)c1)c1cc(Cl)ccc1O
Cc1ccc2nc(-c3ccccc3)cc(NN=Cc3cccnc3)c2c1
Cc1[nH]c(C)c(-c2ccc(OCc3cccc(C(F)(F)F)c3)nc2)c(=O)c1Br
COc1cc2nc(C)nc(Nc3ccc4c(ccn4Cc4ccccc4)c3)c2cc1OC
O=C(c1ccc(F)cc1)N1CCOC(CCN2CCC(c3ccccc3)CC2)(c2ccc(Cl)c(Cl)c2)C1 (stereo not given)

Target: Protein kinase 7 (PK7), Plasmodium falciparum 3D7 (PF3D7_0213400) (UniProt Q7YTF7)
Assay: inhibition of Plasmodium PK7 catalytic activity – biochemical, TCAMS antimalarial set, Kinase-Glo luminescence (AID 1159587)
Conditions: recombinant PfPK7, Kinase-Glo ATP depletion luminescence

Protein kinase 7 (PK7), Plasmodium falciparum 3D7 (PF3D7_0213400), sequence (Q7YTF7 1-343): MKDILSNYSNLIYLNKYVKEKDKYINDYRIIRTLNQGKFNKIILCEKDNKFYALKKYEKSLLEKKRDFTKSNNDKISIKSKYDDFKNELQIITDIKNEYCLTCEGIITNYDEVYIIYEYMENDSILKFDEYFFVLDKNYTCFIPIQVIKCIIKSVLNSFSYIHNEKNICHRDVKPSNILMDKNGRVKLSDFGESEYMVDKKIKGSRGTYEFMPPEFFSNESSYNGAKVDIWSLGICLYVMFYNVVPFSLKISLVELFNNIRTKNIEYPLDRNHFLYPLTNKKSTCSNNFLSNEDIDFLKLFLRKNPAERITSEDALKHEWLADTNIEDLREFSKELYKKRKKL

outcome, inactive:
O=C(/C=C/c1ccc(Cl)c(Cl)c1)N1CCC(CCCN2CCC(c3c[nH]c4ccccc34)CC2)CC1
CCCc1cc(OC)c(C[C@@H]2c3cc(O)c(Cl)cc3CCN2C)cc1OC
O=C(NCCCCN1CCC(c2cccc3ccccc23)CC1)c1ccc(NC(=O)c2ccc(Cl)cc2)cc1
Cc1c(C(=O)N(C)C)sc2c1c(=O)n(Cc1ccccc1)c(=O)n2CC(=O)Nc1ccccc1F
O=C(NCc1ccc(Cl)cc1)c1ccc(CN2CCCN(CC3CCCCC3)CC2)cc1
O=C(Nc1cccc(-c2nc3ccccc3s2)c1)c1ccccc1[N+](=O)[O-]
CCCOC(=O)C1=C(C)NC2=C(C(=O)CC(c3ccc(OC)c(OC)c3)C2)C1c1cccc(O)c1 (stereo not given)
O=C(/C=C/c1ccc(Cl)c(Cl)c1)N1CCC(CN2CCC(c3c[nH]c4ccncc34)CC2)CC1
Cc1ccc(O)cc1Nc1ccnc2ccc(-c3cccc(CNCCN(C)C)c3)cc12
CCOc1cc(C2C(C(=O)OC(C)C)=C(C)NC3=C2C(=O)CC(c2ccc(Cl)cc2)C3)ccc1OC(C)=O (stereo not given)
CN1CCC(C(=O)N(Cc2ccc(-c3ccc(CNCCc4ccc(S(C)(=O)=O)cc4)cn3)cc2)C2CCN(Cc3ccccc3)CC2)CC1
COc1cc2nc(N3CCC(CNC(=O)c4ccc(-c5ccc(C(=O)N(C)C)cc5OCCN(C)C)cc4)CC3)nc(N)c2cc1OC
COc1ccc(CNc2ccnc3cc(OC)ccc23)cc1
Cc1cc(O)c(CN2CCN(Cc3cccs3)CC2)cc1C(C)C
CN(C)CCCNCc1cn(S(=O)(=O)c2ccccc2Cl)c2ccccc12
Cc1cc(N)c2cc(NC(=O)c3ccc4ccccc4c3)ccc2n1
COc1cccc(NC(=O)NC2CCN(c3ccnc(Nc4ccc(F)cc4)n3)C2)c1 (stereo not given)
COc1ccc(CNc2ncnc3c2[nH]c2ccc(F)cc23)cc1
FC(F)(F)c1cnc(Sc2nnc(-c3ccncc3)o2)c(Cl)c1
COc1cccc(-c2csc(C(=O)NCC3CCN(Cc4ccc(C(C)(C)C)cc4)C3)c2)c1 (stereo not given)
COc1cc(OC)nc(C(Sc2ccc(NC(=O)c3cccs3)cc2)c2ccccc2)n1 (stereo not given)
COCCn1ccc2c3c(N)nc(N)nc3ccc21
CCCNC(=O)C1Cc2cc(OC)c(OC)cc2C2(N1)C(=O)N(Cc1cccc(OC)c1)c1ccccc12 (stereo not given)
O=C(c1ccc(F)c(F)c1)N1CCOC(CCN2CCC(c3ccccc3)CC2)(c2ccc(Cl)c(Cl)c2)C1 (stereo not given)
COc1ccc(-c2nc(NC(=O)CS(=O)(=O)c3ccc(C)cc3)sc2C)cc1
COc1ccc(-c2ccccc2OCCCNc2nc(NCCc3ccc(O)cc3)nc(N3CCNCC3)n2)cc1
CC(O)C1CCCCN1C(=O)c1ccc(-c2cccc(-c3nc4ccc(F)cc4[nH]3)c2)cc1 (stereo not given)
CCN(CC)CCCC(C)Nc1c(-c2ccc(Br)cc2)cnc2ccccc12 (stereo not given)
NCc1cccc(-c2cccc(CNC3CCN(Cc4ccccc4)CC3)c2)c1
NS(=O)(=O)c1ccc(CNc2ccc3ncc(-c4ccc(Cl)cc4)n3n2)cc1
CCN(CC)CCCN(CCCN(CC)CC)c1cc(C)nc(Nc2ccc(Cl)cc2)n1
COc1cc2nc(N3CCC(CNCc4ccc(-c5ccc(C(F)(F)F)cc5)cc4)CC3)nc(N)c2cc1OC
CCCCCn1c(Sc2ccc(C#N)c([N+](=O)[O-])c2)nnc1-c1cc(OC)cc(OC)c1
Cc1cccc2[nH]c(-c3cccc(-c4ccc(NC(=O)C(C)(C)c5ccccn5)cc4)c3)nc12
O=C(Cc1ccsc1)NCC(c1ccccc1Cl)c1c[nH]c2ccccc12 (stereo not given)
O=C(c1cc(C(=O)Nc2ccccc2)c(=O)n(-c2ccccc2)c1)c1cc(Cl)ccc1O
Cc1ccc2nc(-c3ccccc3)cc(NN=Cc3cccnc3)c2c1
Cc1[nH]c(C)c(-c2ccc(OCc3cccc(C(F)(F)F)c3)nc2)c(=O)c1Br
COc1cc2nc(C)nc(Nc3ccc4c(ccn4Cc4ccccc4)c3)c2cc1OC
O=C(c1ccc(F)cc1)N1CCOC(CCN2CCC(c3ccccc3)CC2)(c2ccc(Cl)c(Cl)c2)C1 (stereo not given)
